Sampled rows, rich in hits. Any-hit rate of the full collection: about 1.5%.
Glyco luc inh = N-linked glycosylation inhibition | D54 ERlucT glycosylation luciferase reporter, 24 h; percent of 100 nM tunicamycin response | 360,000 tested, 0.23% active | reporter increase, % at 12.5 µM;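 active means mean luciferase reporter signal, scaled so untreated is 0 and the glycosylation-blocking control 100, at or above a set limit in every replicate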;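 further: luciferase carries N-glycosylation sites so blocking glycosylation raises the light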
FID counter = displaces DNA intercalator in HCV helicase counter-screen. DNA fluorescent intercalator displacement, fluorescence. inhibition, % at 7.9 µM. 290,000 tested, 0.17% active; in the data active means inhibition above about 37%;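 further: higher means more ethidium bromide displaced from hairpin DNA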
RAD52 inh = blocks human RAD52 DNA annealing | P43351 | recombinant RAD52 DNA annealing, FRET fluorescence | inhibition, % at 18.7 µM | 360,000 tested, 0.46% active;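 active means every replicate showing at least 50% inhibition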
CendR NRP1 mod = NRP-1/CendR interaction modulation. FAM-RPARPAR peptide binding to NRP-1, fluorescence polarization. inhibition, % at 25 µM. 360,000 tested, 0.85% active;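 active means inhibition or corrected inhibition above about 18%, plus a signal ratio from 0.5 to 1.5, limit read from the data, passing the limit was not always enough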
miR-122 sensor = blocks miR-122 activity in Huh7 sensor cells | activation (reporter increase), % at 12.5 µM | 340,000 tested, 0.3% active | Huh7 miR-122 Renilla luciferase sensor, 48 h; neutral wells = 0, positive control = 100;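 active means mean replicate activation score at least 90 and every replicate individually at or above 90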;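 further: higher luciferase means less miR-122 activity so hits act as miR-122 inhibitors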
RAD54 branch = blocks human RAD54 Holliday junction branch migration. 360,000 tested, 0.14% active. inhibition, % at 10.4 µM. FAM/BHQ fluorescence. AID 602329. Q92698;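 active means mean normalized replicate activity at least 40 and at least half of replicates scoring 40 or more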;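 further: inhibitors cause a drop in the FAM fluorescence signal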
Target sequence (Q92698 whole entry, looked up): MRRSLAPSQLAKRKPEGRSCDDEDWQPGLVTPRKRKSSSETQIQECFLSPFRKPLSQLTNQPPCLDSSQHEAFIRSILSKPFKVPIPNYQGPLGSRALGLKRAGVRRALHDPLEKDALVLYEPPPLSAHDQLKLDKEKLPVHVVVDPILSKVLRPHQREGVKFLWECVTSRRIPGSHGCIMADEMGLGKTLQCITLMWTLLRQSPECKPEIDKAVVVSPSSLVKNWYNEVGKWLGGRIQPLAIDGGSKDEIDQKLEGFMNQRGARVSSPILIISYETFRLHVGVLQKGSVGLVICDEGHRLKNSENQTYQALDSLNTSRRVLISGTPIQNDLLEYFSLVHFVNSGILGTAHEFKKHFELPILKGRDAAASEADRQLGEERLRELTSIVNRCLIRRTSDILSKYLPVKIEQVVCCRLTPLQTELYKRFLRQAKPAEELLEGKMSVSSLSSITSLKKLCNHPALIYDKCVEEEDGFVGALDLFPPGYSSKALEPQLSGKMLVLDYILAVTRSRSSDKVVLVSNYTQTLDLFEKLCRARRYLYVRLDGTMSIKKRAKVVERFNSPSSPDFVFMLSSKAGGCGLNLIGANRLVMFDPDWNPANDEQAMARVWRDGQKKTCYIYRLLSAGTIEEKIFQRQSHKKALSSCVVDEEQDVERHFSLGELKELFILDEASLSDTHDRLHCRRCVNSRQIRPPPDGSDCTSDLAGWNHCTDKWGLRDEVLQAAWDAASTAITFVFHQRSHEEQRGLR
Numbers stand for hits; i = inactive; nt = no result shown; ! = not active in a repeat; [ ] = remark or other dose.

SMILES | Glyco luc inh | FID counter | RAD52 inh | CendR NRP1 mod | miR-122 sensor | RAD54 branch
COc1cccc(S(=O)(=O)N[C@@H]2CC[C@@H](CC(=O)NC3Cc4ccccc4C3)O[C@@H]2CO)c1 | nt | nt | i | nt | i | i
CCCN1C[C@@H](C)[C@@H](OC)CN(C)C(=O)c2cc(NC(=O)CC(F)(F)F)ccc2OC[C@@H]1C | nt | nt | i | nt | nt | nt
C[C@@H]1CCCCO[C@@H](CN(C)Cc2ccc(C(=O)O)cc2)[C@@H](C)CN([C@H](C)CO)C(=O)c2cc(NC(=O)c3ccncc3)ccc2O1 | nt | nt | 76 | nt | i | i
CC(C)NC(=O)N1CCCCN2[C@@H](CO)[C@@H](c3ccc(C#CC4CC4)cc3)[C@@H]2C1 | nt | nt | i | nt | i | i
Cc1ccc(-c2nn(-c3ccccc3)cc2CO)cc1 | i | i | i | i | i | i
C=CCC1(CC=C)CCCN1C(=O)c1cc(COc2cccc(OC)c2)on1 | i | i | i | 21.4 | i | i
CCCCNS(=O)(=O)c1ccc2nc(-c3cccnc3)cc(C(=O)NC(C)C)c2c1 | i | i | i | i | i | i
COc1ccc(S(=O)(=O)Nc2ccc3c(c2)C(=O)N([C@H](C)CO)C[C@H](C)[C@@H](CN(C)C)O3)cc1 | nt | nt | i | nt | i | i
Cc1cc(=O)oc2cc(OCC(=O)NCc3ccco3)ccc12 | i | 94.5 | nt | i | i | i
C[C@H]1CN([C@@H](C)CO)C(=O)c2cc(NC(=O)CCC(F)(F)F)ccc2O[C@H]1CN(C)S(=O)(=O)c1cccs1 | nt | nt | i | nt | i | i
Cc1noc(C)c1C(=O)Nc1ccc(F)cc1 | i | i | i | 40.8 | i | i
COc1ccc(NS(=O)(=O)c2cccc(NC(=O)COc3ccccc3[N+](=O)[O-])c2)cc1 | i | nt | i | i | 146 | i
CCOC(=O)c1cnc2ccc(C)cc2c1NCCO | i | i | nt | 27 | i | i
COc1ccc(C(C)=O)cc1COC(=O)CCNS(=O)(=O)c1ccc(C(C)=O)cc1 | i | i | i | 44 | i | i
CCOc1ccccc1NS(=O)(=O)c1ccc(-c2cnc(C3CC3)o2)cc1 | i | i | i | i | 127 | i
Cc1ccc(-c2cnc(C3CC3)o2)cc1S(=O)(=O)Nc1ccccc1 | i | i | nt | i | 334 | i
COc1ccc(C(C)=O)cc1COC(=O)CCNS(=O)(=O)c1ccc(C)cc1 | i | nt | i | i | i | nt
Cc1c(CC(=O)N2CCN(C(=O)C3COc4ccccc4O3)CC2)c(=O)oc2cc(O)ccc12 (configuration not stated) | i | i | i | 72 | i | i
Cc1ccnc(NC(=O)COc2ccc3oc4c(c3c2)CCCC4)c1 | i | i | nt | 44 | i | i
CCOc1cc(/C=C2\C(=O)N(c3cccc(C(=O)O)c3)N=C2C(F)(F)F)ccc1OCC(=O)Nc1ccccc1OC | nt | 43 | nt | nt | nt | nt
COc1ccc(C(CNc2ccc(S(=O)(=O)N3CCCC3)cc2[N+](=O)[O-])N2CCCC2)cc1 (configuration not stated) | i | i | nt | 26 | nt | nt
COc1cccc(NC(=O)Nc2ccc3c(c2)C(=O)N(C)C[C@H](OC)[C@H](C)CN(CC2CC2)[C@@H](C)CO3)c1 | nt | nt | i | nt | nt | i
CC(Nc1nc(-c2ccccc2O)nc2ccccc12)c1ccccc1 (configuration not stated) | 29 | i | i | i | i | i
CN1C(=O)[C@@H]2[C@@H](C[C@]3(COc4ccccc4)OC[C@H]2/C3=C\c2ccccc2)C1=O | nt | nt | i | nt | nt | nt
Cc1cc(N/C(=N/S(=O)(=O)c2cc(F)ccc2F)c2ccccc2)n(-c2ccccc2)n1 | i | i | i | 27 | nt | nt
SMILES | Glyco luc inh | FID counter | RAD52 inh | CendR NRP1 mod | miR-122 sensor | RAD54 branch
O=C(CN(CC1CCCO1)C(=O)CNS(=O)(=O)c1ccc(Cl)cc1)NCC1CCCO1 (configuration not stated) | i | i | nt | 30 | i | i
COc1ccccc1C(=O)NC(=O)CSc1nncn1C | i | nt | i | 26 | i | i
COc1ccc(S(=O)(=O)N(C)C[C@@H]2Oc3c(NS(=O)(=O)c4ccc(C)cc4)cccc3C(=O)N([C@@H](C)CO)C[C@@H]2C)cc1 | nt | nt | i | nt | nt | nt
COc1ccc(CCNC(=O)Nc2nc(C(N)CCc3ccccc3)cs2)cc1OC (configuration not stated) | i | nt | i | i | i | i
C[C@@H]1CN([C@@H](C)CO)S(=O)(=O)c2ccc(C#Cc3ccccc3)cc2O[C@H]1CN(C)C(=O)CN(C)C | nt | nt | i | nt | i | i
CCCCCn1c(=O)[nH]c2cc(C(=O)NCCCN3CCC(C)CC3)ccc2c1=O | i | i | nt | 28.0 | i | i
Nc1cc2nsnc2cc1Br | i | i | nt | 40 | i | i
C[C@H](CO)N1C[C@H](C)[C@H](CN(C)C(=O)CN(C)C)Oc2cc(-c3ccncc3)ccc2S1(=O)=O | nt | nt | i | nt | i | i
C[C@H](CO)N1C[C@H](C)[C@@H](CN(C)Cc2cncnc2)Oc2cc(C#CC3CCCC3)ccc2S1(=O)=O | nt | nt | i | nt | 95[16.7 µM] | i
Cc1ccc(C)c(S(=O)(=O)N(C)c2ccc(OC(=O)C3CCN(C(=O)Nc4ccccc4)CC3)cc2)c1 | i | nt | i | 25 | i | i
COc1ccc(S(=O)(=O)N[C@@H]2CC[C@@H](CCNC(=O)CN3CCOCC3)O[C@@H]2CO)cc1 | nt | nt | i | nt | nt | i
C[C@@H]1CN([C@H](C)CO)C(=O)c2cc(C#CC3(O)CCCC3)cnc2O[C@@H]1CN(C)S(=O)(=O)c1ccccc1 | nt | nt | i | nt | i | i
COc1ccc(C(=O)NC2CCCCC2)cc1S(=O)(=O)N1CCOCC1 | i | i | i | i | nt | i
CN(C)CCCNC(=O)C[C@@H]1CC[C@@H](NC(=O)c2ccccc2F)[C@@H](CO)O1 | nt | nt | i | nt | nt | i
O=C(NCCO)c1cc2c([nH]c3ccccc32)c(-c2ccccc2)n1 | i | i | i | i | i | i
C[C@H]1CN([C@@H](C)CO)S(=O)(=O)c2ccc(C#CC3CCCCC3)cc2O[C@H]1CN(C)C | nt | nt | 53 | nt | i | i
NC(=O)CC(NC(=O)OCc1ccccc1)C(=O)O (configuration not stated) | i | i | nt | 31.0 | i | i
N#Cc1ccc(-c2ccc(C3[C@@H]4CN(Cc5ccccc5F)C[C@H]3N4)cc2)cc1 (some centres not stated) | nt | nt | 83.7! | nt | nt | nt
CN1CCCCN2[C@@H](CO)[C@H](c3ccc(C#Cc4ccccc4F)cc3)[C@@H]2C1 | nt | nt | i | nt | i | i
CCOc1ccccc1-c1ccc(C(=O)NCc2ccccc2)o1 | i | i | i | 27 | i | i
COC(=O)c1ccc(/C=C/C(=O)c2ccc(OC)c(OC)c2)cc1 | 62 | i | nt | i | i | i
COc1ccc(C)cc1S(=O)(=O)NC1CC1 | i | i | i | i | i | i
COc1ccccc1C#Cc1ccc([C@@H]2[C@@H](C#N)N(C(=O)C3CCC3)[C@H]2CO)cc1 | nt | nt | i | nt | nt | i
COc1cc(-c2cnc3c(NC(C)=O)cc(-c4cccc(C(=O)NCCO)c4)cn23)cc(OC)c1OC | i | nt | i | i | i | i
COc1ccc(NC(=O)CN2CCN(c3c(C)cc(C)cc3C)CC2)cc1 | i | i | i | 37 | i | i
C=CCn1c(-c2ccc(Cl)cc2)cnc1SC(C)C(N)=O (configuration not stated) | i | i | i | 19 | nt | nt
CSc1ccc(/C=C/C(=O)OCC(=O)N2CCN(c3ccccc3)CC2)cc1 | i | nt | i | i | i | i
CC(C)NC(=O)N(C)C[C@@H]1Oc2cc(C#C[C@@H](C)O)ccc2S(=O)(=O)N([C@@H](C)CO)C[C@H]1C | nt | nt | i | nt | i | i
